Assay results reported in PubChem BioAssay (NCI).
Compounds without any hit were thinned out: in the full panel of roughly 79,000, 15% have a hit. A number with no mark means an inactive call. Calls of active or inactive are those of the source. No stated cut-off is given here; in the data, active means growth inhibition above about 70%; inactive means the rest.

Test: NCI Yeast Anticancer Drug Screen. Data for the rad18 strain (AID 177)
Settings: S. cerevisiae rad18 mutant growth inhibition, active compounds read high
Protocol: Growth inhibition of yeast strains with defined genetic alterations is measured as a screen for potential anti-cancer activity. Selected strains with alterations in DNA damage repair or cell cycle control were exposed to compounds and growth inhibition was measured relative to vehicle treated controls. The strain used in this assay is rad18

Compound	growth inhibition (at 1.2 µM)	growth inhibition (at 3.7 µM)	growth inhibition (at 11.0 µM)	growth inhibition (at 33.0 µM)	growth inhibition (at 100.0 µM)
CC(C)NCCCNc1c2ccccc2nc2cccc([N+](=O)[O-])c12	97% (active)	96% (active)	97% (active)	97% (active)	97% (active)
O=C1c2ccccc2N2OC3(N4CCCC4)CCCCC3C12c1ccccc1 (stereo not given)	-9%	-7%	-7%	15%	98% (active)
CC(=O)/C=C/c1cccc([N+](=O)[O-])c1	1%	2%	21%	22%	77% (active)
O=C(Oc1ccc([N+](=O)[O-])cc1)c1ccc([N+](=O)[O-])cc1	4%	7%	5%	22%	45%
c1ccc2c(c1)ccn2CCc1c[nH]c2ccccc12	-42%	-46%	-23%	9%	98% (active)
CC(=O)/C=C/c1cc([N+](=O)[O-])ccc1O	-51%	-47%	-23%	74% (active)	97% (active)
c1cc(-c2sc(-c3ccncc3)c(-c3ccncc3)c2-c2ccncc2)ccn1	10%	-1%	6%	23%	86% (active)
CCN1CCC(O)(c2ccc(Oc3ccc(Cl)cc3)cc2)C(C(=O)c2ccc(Oc3ccc(Cl)cc3)cc2)C1 (stereo not given)	-6%	20%	-1%	-4%	7%
